Measurements published in PubChem BioAssay AID1159580 (chemical genetic matrix, 2015).
Values joined by “and” are separate entries in the source; they are usually repeats but may differ in a detail not shown here. Identical values can stand only once. Out of some 5,500 compounds screened, about 2,000 (36%) were called active. About 18% were inconclusive and are not listed. Cut-off read from the data, not from the text of the source: active = normalized growth mostly below about 0.91 (no sharp cut-off); inconclusive = no clear call, values can overlap the other calls; inactive = mostly above about 0.92. The list shows a part of the results.

Assay: chemical genetic growth profiling, strain panel (AID 1159580);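 note: tested at 20 µM; growth read once vehicle control cultures reached saturation at 30 °C; 1 = growth at the plate median or of vehicle wells; lower values mean less growth of the strain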
Details: S. cerevisiae deletion strains, growth OD

Measured: normalized growth

O=C(O)/C=C/c1ccc(O)c(O)c1
inactive: locus YAL021C, strain ccr4, stronger effect = lower value 0.981 | locus YAL026C, strain drs2, stronger effect = lower value 1 | locus YAL030W, strain snc1, stronger effect = lower value 1 | locus YAL040C, strain CLN3, stronger effect = lower value 1.02 | locus YBL061C, strain skt5, stronger effect = lower value 0.996 | locus YBR009C, strain hhf1, stronger effect = lower value 0.995 | locus YBR021W, strain FUR4, stronger effect = lower value 1.01 | locus YBR023C, strain chs3, stronger effect = lower value 1 | locus YBR171W, strain sec66, stronger effect = lower value 1 | locus YBR229C, strain ROT2, stronger effect = lower value 1.01 | locus YBR231C, strain swc5, stronger effect = lower value 1 | locus YBR279W, strain paf1, stronger effect = lower value 0.995 | locus YCL011C, strain gbp2, stronger effect = lower value 1.01 | locus YCL016C, strain dcc1, stronger effect = lower value 1 | locus YCL029C, strain bik1, stronger effect = lower value 1.01 | locus YCL061C, strain MRC1 (second series), stronger effect = lower value 1.01 | locus YCL061C, strain MRC1, stronger effect = lower value 1 | locus YCL069W, strain vba3, stronger effect = lower value 1 | locus YCR088W, strain abp1, stronger effect = lower value 1 | locus YDL005C, strain med2, stronger effect = lower value 1 | locus YDL035C, strain GPR1, stronger effect = lower value 1.02 | locus YDL040C, strain nat1, stronger effect = lower value 1 | locus YDL074C, strain BRE1, stronger effect = lower value 1.05 | locus YDL101C, strain DUN1, stronger effect = lower value 1.01 | locus YDL134C, strain PPH21, stronger effect = lower value 1 | locus YDL185W, strain tfp1, stronger effect = lower value 1 | locus YDL192W, strain arf1, stronger effect = lower value 1 | locus YDR001C, strain nth1, stronger effect = lower value 1 | locus YDR069C, strain doa4, stronger effect = lower value 1.01 | locus YDR101C, strain arx1, stronger effect = lower value 1 | locus YDR137W, strain rgp1, stronger effect = lower value 0.998 | locus YDR150W, strain NUM1, stronger effect = lower value 1.01 | locus YDR159W, strain sac3, stronger effect = lower value 1 | locus YDR162C, strain NBP2, stronger effect = lower value 1 | locus YDR195W, strain ref2 0.977 | locus YDR297W, strain sur2, stronger effect = lower value 1.01 | locus YDR318W, strain mcm21, stronger effect = lower value 1 | locus YDR334W, strain swr1, stronger effect = lower value 0.993 | locus YDR335W, strain msn5, stronger effect = lower value 0.99 | locus YDR388W, stronger effect = lower value 1.01 | locus YDR392W, strain spt3, stronger effect = lower value 1.03 | locus YDR502C, strain sam2, stronger effect = lower value 0.996 | locus YEL003W, strain gim4, stronger effect = lower value 1.01 | locus YEL037C, strain rad23, stronger effect = lower value 0.991 | locus YEL061C, strain CIN8 (second series), stronger effect = lower value 1 | locus YEL061C, strain CIN8, stronger effect = lower value 1.01 | locus YER002W, strain NOP16, stronger effect = lower value 1.02 | locus YER015W, strain faa2, stronger effect = lower value 1 | locus YER016W, strain bim1, stronger effect = lower value 1.01 | locus YER110C, stronger effect = lower value 1.02 | locus YER111C, strain swi4, stronger effect = lower value 0.981 | locus YER155C, strain BEM2 (second series), stronger effect = lower value 1.03 | locus YER155C, strain BEM2, stronger effect = lower value 1 | locus YER167W, strain BCK2, stronger effect = lower value 1.02 | locus YFR010W, strain ubp6, stronger effect = lower value 1 | locus YGL078C, strain dbp3, stronger effect = lower value 0.997 | locus YGL086W, strain mad1, stronger effect = lower value 1.03 | locus YGL167C, strain pmr1, stronger effect = lower value 1 | locus YGL173C, strain kem1, stronger effect = lower value 1 | locus YGL227W, strain vid30, stronger effect = lower value 1.01 | locus YGL240W, strain doc1, stronger effect = lower value 1 | locus YGL248W, strain PDE1, stronger effect = lower value 0.999 | locus YGL253W, strain hxk2, stronger effect = lower value 1 | locus YGR078C, strain PAC10, stronger effect = lower value 1 | locus YGR135W, strain pre9, stronger effect = lower value 1.01 | locus YGR229C, strain SMI1, stronger effect = lower value 1.01 and 1.04 | locus YGR252W, strain gcn5, stronger effect = lower value 0.981 | locus YHR013C, strain ard1, stronger effect = lower value 0.993 | locus YHR027C, strain rpn1, stronger effect = lower value 0.992 | locus YHR030C, strain SLT2, stronger effect = lower value 1.01 | locus YHR079C, strain IRE1 (second series), stronger effect = lower value 1.03 | locus YHR079C, strain IRE1, stronger effect = lower value 0.993 | locus YHR094C, strain hxt1, stronger effect = lower value 1.01 | locus YHR129C, strain ARP1, stronger effect = lower value 1.02 | locus YHR142W, strain chs7, stronger effect = lower value 1.01 | locus YHR200W, strain rpn10, stronger effect = lower value 1.03 | locus YIL066C, strain RNR3, stronger effect = lower value 1.01 | locus YIL073C, strain SPO22, stronger effect = lower value 1.04 | locus YIL125W, strain kgd1, stronger effect = lower value 1.01 | locus YIR030C, strain dcg1, stronger effect = lower value 1 | locus YJL092W, strain hpr5, stronger effect = lower value 1 | locus YJL095W, strain BCK1 (second series), stronger effect = lower value 0.994 | locus YJL095W, strain BCK1, stronger effect = lower value 0.996 and 1.01 | locus YJL115W, strain asf1, stronger effect = lower value 0.991 | locus YJL129C, strain trk1, stronger effect = lower value 1 | locus YJL134W, strain LCB3, stronger effect = lower value 1.01 | locus YJL154C, strain vps35, stronger effect = lower value 0.999 | locus YJL164C, strain tpk1, stronger effect = lower value 1.01 | locus YJL166W, strain qcr8, stronger effect = lower value 1 | locus YJL168C, strain set2, stronger effect = lower value 1 | locus YJL187C, strain SWE1 (second series), stronger effect = lower value 1 | locus YJL187C, strain SWE1, stronger effect = lower value 0.998
